From PubChem
Hits are enriched below; roughly 2.8% of the tested compounds scored in any of these assays.
POLI inh: qHTS for Inhibitors of Polymerase Iota | Potency, µM (series often up to 115 µM), inactives show top-dose activity, negative = inhibition, actives largely listed as inhibitors | DNA polymerase iota (Homo sapiens), Q9UNA4 | 1% of 390,000 active | Pol iota fluorescent replication assay, 10 min; further: potency means the concentration at half of the fitted maximal effect
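Pol iota at 10 nM preincubated 15 min with compounds at room temperature; reaction started with fluorescent substrate, 50 nM final. Fluorescence read kinetically at 0 and 10 min; buffer-only wells as negative control.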
WRN helicase inh: qHTS for Inhibitors of WRN Helicase | Bifunctional 3'-5' exonuclease/ATP-dependent helicase WRN (Homo sapiens), Q14191 | 0.46% of 360,000 active | WRN helicase unwinding, fluorescent forked duplex, kinetic | Potency, µM (doses to about 114 µM), for the others: at the highest dose activity change, negative = inhibition, hits mostly inhibitors; further: potency means the concentration at half of the fitted maximal effect; on the % scale 0 is the no-effect control and ±100 the full control effect; nearly all actives have a fitted effect of over 55% in size
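Kinetic fluorescence helicase assay: unwinding of a quenched forked DNA duplex (100 nM final) with 2 mM ATP final raises red fluorescence (525/598 nm). Compounds sat 15 min at room temperature with 20 nM WRN beforehand.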
Pol beta inh: qHTS Assay for Inhibitors of DNA Polymerase Beta; Pol beta primer extension/strand displacement, fluorescence kinetic; Potency, µM (titrated, usually from 114 µM), for the others: top-dose activity change, negative = inhibition, usual class: inhibitors; 1.3% of 340,000 active; further: potency means the concentration at half of the fitted maximal effect; on the % scale 0 is the no-effect control and ±100 the full control effect
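Pol beta (10 nM) and compounds were preincubated 15 min at room temperature, then 50 nM substrate (final) started primer extension/strand displacement. Reads were taken at 0 and 10 min; concentration-response data were fitted to a four-parameter Hill equation.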
PI5P4Ka inh: qHTS for Inhibitors of phosphatidylinositol 5-phosphate 4-kinase (PI5P4K); Phosphatidylinositol 5-phosphate 4-kinase type-2 alpha (Homo sapiens), P48426; PI5P4Kalpha enzyme, ADP-Glo luminescence, 60 min; hits give low values; max response, %; 1.2% of 330,000 active; AID 652105, 2013; active means max response of -50% or lower; inconclusive means between -30% and -50%; inactive means -30% or higher; further: value at the top dose of about 77 µM; on the % scale 0 is the no-effect control and ±100 the full control effect
Target sequence (P48426 whole entry, looked up): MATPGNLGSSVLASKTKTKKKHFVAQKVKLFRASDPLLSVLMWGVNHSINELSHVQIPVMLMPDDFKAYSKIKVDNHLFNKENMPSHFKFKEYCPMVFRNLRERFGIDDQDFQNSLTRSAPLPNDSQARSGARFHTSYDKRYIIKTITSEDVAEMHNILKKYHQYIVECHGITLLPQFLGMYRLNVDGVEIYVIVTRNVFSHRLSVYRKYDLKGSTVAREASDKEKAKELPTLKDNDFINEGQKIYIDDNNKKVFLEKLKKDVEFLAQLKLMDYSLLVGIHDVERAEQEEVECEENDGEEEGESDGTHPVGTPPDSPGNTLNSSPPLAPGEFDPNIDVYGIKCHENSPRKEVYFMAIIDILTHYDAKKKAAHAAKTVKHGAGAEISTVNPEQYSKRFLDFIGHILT
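ADP-Glo luminescence end-point read after a 60 min room-temperature kinase reaction of PI5P4Kalpha plus substrate, initiated with ATP at 5 microM final. Buffer: 0.038 M HEPES pH 7.4, EGTA, 0.1% CHAPS, 5% DMSO.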
Pol kappa inh-1: qHTS for Inhibitors of Polymerase Kappa; purified Pol kappa, fluorescent DNA synthesis assay, 10 min; Potency, µM (titrated, usually from 107 µM), for inactives: top-dose activity, negative = inhibition, most hits filed as inhibitors; 0.53% of 400,000 active; further: potency means the concentration at half of the fitted maximal effect; on the % scale 0 is the no-effect control and ±100 the full control effect
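Activity was followed as the change in fluorescence between reads at 0 and 10 min after starting the reaction with 50 nM substrate. Beforehand, 10 nM polymerase had been preincubated with compound for 15 min at room temperature.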
Pol eta inh-1: qHTS for Inhibitors of Polymerase Eta; Potency, µM (doses to about 114 µM), without a hit: at the top dose activity change, negative = inhibition, hits mostly inhibitors; DNA polymerase eta (Homo sapiens), Q9Y253; AID 588591, 2011; recombinant Pol eta, fluorescent DNA replication assay; 1.2% of 390,000 active; further: potency means the concentration at half of the fitted maximal effect; on the % scale 0 is the no-effect control and ±100 the full control effect
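Fluorescent replication assay: 50 nM final substrate added after a 15 min room-temperature compound preincubation with 10 nM enzyme. Signal taken at 0 min and again at 10 min.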
TbPGK inh: qHTS for inhibitors of Phosphogylcerate Kinase: Hit Validation Screen; Potency, µM (doses to about 57.5 µM), for the others: at the top dose activity change, negative = inhibition, hits mostly inhibitors; TbPGK coupled GAPDH assay, Kinase-Glo luminescence; 79% of 500 active; shares compounds with Pol kappa inh-1; further: potency means the concentration at half of the fitted maximal effect; on the % scale 0 is the no-effect control and ±100 the full control effect; nearly all actives have a fitted effect of over 65% in size
Pol iota confirm: qHTS for Inhibitors of Polymerase Iota: Confirmatory Assay for Cherry-picked Compounds. shares compounds with Pol kappa inh-1. Pol iota primer extension, TAMRA/BHQ fluorescence. Potency, µM, most hits filed as inhibitors. 77% of 1,500 active. AID 720496, 2013; further: potency means the concentration at half of the fitted maximal effect
Pol kappa inh-2: qHTS for Inhibitors of Polymerase Kappa: Confirmatory Assay for Cherry-picked Compounds. shares compounds with Pol eta inh-1. AID 720501, 2013. Potency, µM, usual class: inhibitors. 76% of 920 active. purified Pol-kappa, fluorescent strand-displacement substrate; further: potency means the concentration at half of the fitted maximal effect
Pol eta inh-2: qHTS for Inhibitors of Polymerase Eta: Confirmatory Assay for Cherry-picked Compounds. 64% of 2,600 active. shares compounds with Pol eta inh-1. Pol eta primer extension, TAMRA/BHQ fluorescence, 10 min. Potency, µM, hits mostly inhibitors; further: potency means the concentration at half of the fitted maximal effect
An asterisk follows results filed as active; ? = inconclusive; · = not tested or not shown; [ ] = another dose, or the depositor's remark. Unless noted, the call rests on the fitted dose curve; in most records, active means well fitted curve in the direction sought with a large enough effect; inconclusive means small, poorly fitted or top-dose-only effect, or another doubt; inactive means no such curve, though single readings can be large; an effect the other way counts as inactive or inconclusive.

SMILES	POLI inh	WRN helicase inh	Pol beta inh	PI5P4Ka inh	Pol kappa inh-1	Pol eta inh-1	Pol iota confirm	Pol eta inh-2	others
Cc1ccc(/C=C/c2nc3sc(C(=O)O)c(C)c3c(=O)[nH]2)cc1[N+](=O)[O-]	1%	?	?	?	-7%	40µM*	30*	?
COc1ccc2nc(N3C(=O)C(O)=C(C(=O)c4ccco4)C3c3ccccc3OC)sc2c1 (stereo unspecified)	10%	2%	7%	-5	-18%	-5%	·	·
CC1=NN(c2ccc(C(=O)O)c(N)c2)C(=O)C1	1.3µM*	-17%[57.1 µM]	10µM*	-2	89µM*	22µM*	60*	34*
CC(=O)Nc1ccc(OCC(O)CN2CCN(c3cc(Cl)ccc3C)CC2)cc1 (stereo unspecified)	7%	-9%	6%	·	0%	-10%	·	·
CC(=O)c1ccc(NC(=O)CSc2cn(CC(=O)N3CCCCC3)c3ccccc23)cc1	-6%	·	13%	·	2%	-19%	·	·
Cc1c(C)n(C(=O)CSc2nc3ccccc3[nH]2)c2ccccc12	?	?	8.9µM*	-10	?	?	?	38*
O=C(O)c1ccccc1/C=N/NC(=O)c1cc(-c2ccco2)nc2ccccc12	?	?	8.9µM*	-94*	35µM*	3.2µM*	17*	7.6*
COC(=O)[C@H](CO)N1C(=O)[C@@H]2[C@H](C1=O)C1C=C[C@H]2C1	1%	-7%	·	1	-5%	-3%	·	·
CS(=O)(=O)c1ccc(C(=O)OCC(=O)c2ccc(Cl)s2)cc1	10%	4%	·	-21	-7%	-11%	·	·
CC(=O)Nc1ccc(S(=O)(=O)N(C)CC(=O)OCC(=O)N2CCN(C(=O)c3ccco3)CC2)cc1	40µM*	-15%[11.6 µM]	·	-11	?	28µM*	?	76*
O=C(Nc1nc(-c2ccccn2)cs1)c1ccco1	0%	-14%	?	?	-21%	?	·	·
O=C(O)CCSc1nnc(SCC(=O)NC2CCS(=O)(=O)C2)s1 (stereo unspecified)	82%	-17%	·	-4	-1%	-3%	·	·
Cc1cc[n+](-c2[nH]c(=O)sc2/C=N/N=C(\[O-])c2ccncc2)cc1	40µM*	0%[11.6 µM]	?	-7	?	79µM*	53*	76*
CCCNS(=O)(=O)c1cc(-c2nnc3c4ccccc4c(C)nn23)ccc1OC	10%	·	-24%	·	-3%	-17%	·	·
COc1cccc(-c2nc(C(N)=O)c3c(n2)n(-c2ccc4c(c2)OCO4)c(=O)n3C)c1OC	-1%	·	23%	·	-10%[60.1 µM]	-4%	·	·
CCn1c2ccccc2c2cc(NC(=O)COC(=O)c3ccc(NC(=O)CC#N)cc3)ccc21	22µM*	?	·	?	22µM*	?	?	60*
CCOC(=O)N1CCC(N2C(=O)c3ccccc3C2Nc2ccc(S(=O)(=O)N3CCOCC3)cc2)CC1 (stereo unspecified)	37%	5%	?	-1	0%	-24%	·	·
CC(C)(C)c1ccc(S(=O)(=O)c2cnc(SCC(=O)Nc3ccc(F)c(Cl)c3)[nH]c2=O)cc1	?	·	79µM*	·	?	28µM*	?	?
Cc1sc2nc(SCC(=O)Nc3ccc(Cl)c(C(=O)O)c3)[nH]c(=O)c2c1C	33%	-6%	·	-5	-11%	-12%	·	·
CC(=O)Nc1ccc(C(=O)/C=C/c2ccco2)cc1	?	?	25µM*	-27	45µM*	25µM*	?	38*
O=C(O)c1cc(/C=C/C(=O)c2cc(F)ccc2O)c2c(c1)COCO2	14µM*	-25%[11.6 µM]	?	-30	?	22µM*	67*	48*
CC(C)CCNC(=O)c1ccc2nc[nH]c2c1	-9%	16%	8%	-8	8%	-12%	·	·
O=C(NC1CCCCC1)C(C1CC1)n1c(=O)c(-c2ccco2)nc2ccccc21 (stereo unspecified)	·	-7%	·	?	·	·	·	·
CC(/C=C1\SC(=O)N(CCCC(=O)O)C1=O)=C\c1ccccc1	-15%	-13%	29%	-9	-11%	-18%	·	·
COc1cccc(-n2c(SCc3cc(=O)oc4cc(O)c(O)cc34)nc3ccccc3c2=O)c1	7.9µM*	28µM*	3.2µM*	-61*	32µM*	3.2µM*	7.5*	12*
SMILES	POLI inh	WRN helicase inh	Pol beta inh	PI5P4Ka inh	Pol kappa inh-1	Pol eta inh-1	Pol iota confirm	Pol eta inh-2	others
Clc1ccc(NN(Cc2ccncc2)c2ccc(Cl)cc2)cc1	·	-9%	·	9	·	-24%	·	·
Oc1cc2c(cc1O)C1c3ccc(O)c(O)c3OCC1(O)C2 (stereo unspecified)	7.9µM*	28µM*	13µM*	-74*	0.18µM*	7.1µM*	24*	27*	TbPGK inh=5.8µM*
CC(=O)Nc1ccc(N=Cc2c(O)c(C(=O)Nc3ccccc3)cc3ccccc23)cc1	7%	-28%[11.6 µM]	?	-14	5%	?	30*	76*	Pol kappa inh-2=75*
NC(=O)c1cc(-c2csc(NCCc3ccccc3)n2)ccc1O	?	?	-9%	-19	-4%	-4%	·	·
O=C(Nc1ccccc1F)c1cc(-c2ccco2)nc2ccccc12	?	?	·	?	-31%	79µM*	?	85*
O=C(N/N=C/c1cc(Br)c(Br)o1)c1ccc2c(c1)OCCO2	?	?	8.9µM*	-57*	?	13µM*	?	30*
